G9a block = G9a (human) methyltransferase inhibition. Q96KQ7. G9a H3K9 monomethylation, AlphaScreen, 2 h. Potency, µM (highest dose often 102 µM), for inactives: at the highest dose activity, negative = inhibition, most hits filed as inhibitors. hit rate 8.8% among 350,000. AID 504332; also: % is scaled to controls: 0 for no effect and ±100 for the full control effect; nearly all actives have a fitted effect of over 75% in size
Target sequence (Q96KQ7 913-1193 limits assumed): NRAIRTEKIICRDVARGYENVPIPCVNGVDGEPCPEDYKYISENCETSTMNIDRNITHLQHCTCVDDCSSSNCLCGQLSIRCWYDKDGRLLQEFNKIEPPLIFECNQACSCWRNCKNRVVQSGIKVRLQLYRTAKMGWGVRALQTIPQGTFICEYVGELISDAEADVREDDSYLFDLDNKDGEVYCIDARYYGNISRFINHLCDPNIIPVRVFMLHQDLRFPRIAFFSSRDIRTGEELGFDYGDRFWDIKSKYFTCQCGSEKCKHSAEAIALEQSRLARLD
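Readings reflect AlphaScreen signal from monomethyl-H3K9 antibody detection. HMT at 20 nM; substrate b-H3K9 500 nM; cofactor SAM 20 uM; 2 h RT reaction; compounds tested as titrations in qHTS with 15 min preincubation.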
GLS inh = inhibitors of human glutaminase (GLS); O94925; Potency, µM (top dose mostly 45.5 µM), without a hit: top-dose activity change, negative = inhibition, hits mostly inhibitors; hit rate 0.21% among 410,000; GLS enzymatic activity, qHTS titration; also: % is scaled to controls: 0 for no effect and ±100 for the full control effect
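Two-point fluorescence kinetic (t0, 30 min RT) for hKGA; glutamate detected via glutamate oxidase–HRP–Amplex Red. Substrate: 1 mM L-glutamine solution; buffer 45 mM KH2PO4, pH 8.2.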
JMJD2A Tudor inh = inhibitors of human JMJD2A Tudor domain; AID 504339; Potency, µM (titrated, usually from 114 µM), for the others: top-dose activity change, negative = inhibition, usual class: inhibitors; hit rate 4.4% among 390,000; O75164; AlphaScreen JMJD2A-Tudor / H3K4me3 peptide binding; also: % is scaled to controls: 0 for no effect and ±100 for the full control effect; nearly all actives have a fitted effect of over 50% in size
BAZ2B inh = blocks human BAZ2B | Q9UIF8 | AlphaScreen BAZ2B-H3K14Ac peptide displacement | Potency, µM (series often up to 114 µM), for the others: at the highest dose activity change, negative = inhibition, most hits filed as inhibitors | hit rate 4.4% among 360,000 | AID 504333; also: % is scaled to controls: 0 for no effect and ±100 for the full control effect; nearly all actives have a fitted effect of over 60% in size
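BAZ2B (50 nM) with biotin-H3(5-23)K14Ac peptide (50 nM) in PBS pH 7.4, 0.01% Tween-20, preformed 30 min, then compound 30 min at room temperature; top concentration 110uM. AlphaScreen streptavidin donor/nickel chelate acceptor beads (10 ug/mL final), 20 min dark, signal read.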
L3MBTL1 inh = blocks human L3MBTL1; hit rate 0.66% among 230,000; Potency, µM (titrated, usually from 57.1 µM), for the others: at the top dose activity, negative = inhibition, usual class: inhibitors; AlphaScreen L3MBTL1–H3K9me1 peptide binding; AID 485360; Q9Y468; also: % is scaled to controls: 0 for no effect and ±100 for the full control effect; nearly all actives have a fitted effect of over 60% in size
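Read-out is AlphaScreen signal from streptavidin donor and nickel chelate acceptor beads (10 ug/mL final each) bridging L3MBTL1 (50 nM) and biotinylated K9-monomethylated H3(1-15) peptide (75 nM), after 30 min compound exposure at room temperature.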
HP1b binding inh = blocks HP1-beta chromodomain binding to methylated histone tails; hit rate 0.56% among 390,000; AlphaScreen HP1-beta / biotin-H3K9me3 peptide binding; Potency, µM (highest dose often 114 µM), without a hit: at the highest dose activity change, negative = inhibition, actives largely listed as inhibitors; also: nearly all actives have a fitted effect of over 70% in size
Target sequence (P83916 whole entry, looked up): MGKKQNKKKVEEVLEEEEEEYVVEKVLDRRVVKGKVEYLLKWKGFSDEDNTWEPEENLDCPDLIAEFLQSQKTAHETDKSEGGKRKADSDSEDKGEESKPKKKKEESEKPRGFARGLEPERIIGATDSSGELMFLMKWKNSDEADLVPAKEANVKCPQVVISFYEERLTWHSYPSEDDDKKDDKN
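Compound inhibition of the preformed complex between 50 nM HP1-beta and 50 nM biotinylated H3K9me3 peptide was read by AlphaScreen. Buffer was PBS pH 7.4 with 0.01% Tween-20. Incubations ran 30 min at room temperature, with 10 ug/mL donor/acceptor beads.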
* marks the source's active call; other numbers are inactive results; ? = inconclusive; . = no result given; ! = a repeat was not active; [ ] = another dose, or the depositor's remark. The list is not random: actives were taken first. Their share in the collection is about 10%. Calls follow the shape of the dose curve; as a rule, active = well fitted curve in the direction sought with a large enough effect; inconclusive = small, poorly fitted or top-dose-only effect, or another doubt; inactive = no such curve, though single readings can be large; an effect the other way counts as inactive or inconclusive. Potency is read from the fitted curve at half-maximal effect.

SMILES	G9a block	GLS inh	JMJD2A Tudor inh	BAZ2B inh	L3MBTL1 inh	HP1b binding inh
CCOc1ccccc1CNC(=O)c1ccc2c(c1)sc1nc(-c3cccc(OC)c3)cn12	?	-9%	-17%	-13%	.	14%
O=C1/C(=C\c2ccccn2)SC(=S)N1c1ccc(S(=O)(=O)Nc2nccs2)cc1	.	4%	18µM*	50µM*	.	?
C#CCOCCOCCOCCNc1nc(N2CCN(C(=O)C(CCC(=O)O)n3cc(C(N)CC(C)C)nn3)CC2)nc(N2CCN(C(=O)C(Cc3cc4ccccc4[nH]3)n3cc(C(N)Cc4ccc(O)cc4)nn3)CC2)n1 (configuration not stated)	3%[12.7 µM]	16%	56µM*	45µM*	-29%	9%
Cc1ccc(C(=O)Nc2ccc(S(=O)(=O)O)c3cc(S(=O)(=O)O)cc(S(=O)(=O)O)c23)cc1NC(=O)c1cccc(NC(=O)Nc2cccc(C(=O)Nc3cc(C(=O)Nc4ccc(S(=O)(=O)O)c5cc(S(=O)(=O)O)cc(S(=O)(=O)O)c45)ccc3C)c2)c1	0.28µM*	8.9µM*	.	.	.	.
O=C(CNC(=O)C1CCCC1)OC(C(=O)Nc1cc(C(F)(F)F)ccc1Cl)c1ccccc1 (configuration not stated)	.	.	-11%	.	.	.
COc1cccc(N2CCN(C(=O)c3ccc(C)c(NC(=O)c4nsc5ccccc45)c3)CC2)c1	-7%[59 µM]	-3%	-30%	1%	.	7%[57 µM]
S=c1[nH]nc(Cn2nnc3ccccc32)n1-c1ccc(Cl)cc1	11µM*	-1%	-6%	-7%	6%	49%
Cc1csc2nc(-c3cccc(NC(=O)c4cccc(F)c4)c3)cn12	4%[59 µM]	-13%	-12%	-27%	.	19%[57 µM]
O=C(COC(=O)/C=C/c1ccco1)NCc1ccccc1	?	23%	-18%	-36%	-8%	45%
CCn1c(=O)cc(SCC(=O)NCCc2ccc(OC)cc2OC)c2ccccc21	3%[59 µM]	2%	-17%	-1%	.	12%
Cc1nn(-c2ccccc2)c(C)c1/C=N\NS(=O)(=O)c1ccc(Cl)cc1	3.2µM*	1%	-31%	-6%	.	26%
O=C1C(O)=C(O)C(=O)C(O)=C1O	6.3µM*!	20µM*	.	.	.	.
C[C@H](NC(=O)c1nc[nH]c1C(=O)NC1CCNCC1)C(=O)OC(C)(C)C	?	-8%	-22%	50µM*	3%	30%
COc1ccc(CNCc2c(C(=O)O)c(C)n(Cc3ccccc3C)c2C)c(OC)c1	-24%[59 µM]	-7%	-32%	?	.	-6%
Oc1ccccc1C=NCCN1CCN(CCN=Cc2ccccc2O)C1c1ccccc1O (configuration not stated)	.	23%	22µM*	.	.	13%[57 µM]
O=C(O)C1Cc2ccccc2CN1C(=O)COc1ccc(Cl)cc1Cl (configuration not stated)	25µM*	-7%	-17%	-31%	.	12%
O=C(CCc1nnc2ccc(NCc3ccco3)nn12)Nc1ccccn1	?	?	11%	50µM*	.	32%
C=CCc1ccc(OCCCNCc2ccccc2)c(OC)c1	.	1%	28µM*	50µM*	0%	?
Cc1cc(C(=O)NCc2cccnc2)no1	-42%[59 µM]	-8%	9%	7%	6%	23%
COc1ccccc1C1/C(=C(\O)c2ccc3c(c2)OCCO3)C(=O)C(=O)N1CCCn1ccnc1 (configuration not stated)	40µM*	-5%	-29%	?	.	17%
Cc1cccc2sc(N(CCCN(C)C)C(=O)CCc3ccccc3)nc12	?	-1%	?	-31%	-13%	-5%
COc1ccc(CN2CCNC(=O)C2CC(=O)N(C)Cc2nccs2)c(OC)c1 (configuration not stated)	3%	4%	-32%	-11%[57.1 µM]	.	17%
COc1ccc(-c2ccc(C(=O)C3CC3)cc2)cc1	21%	7%	-7%	-7%	.	57%
O=C(OC1CCOC1=O)c1ccc2ncsc2c1 (configuration not stated)	28µM*	-1%	-3%	3%	-13%	35%
Cc1ccc(N/C=C/C(=O)c2ccc(C)cc2)cc1	?	0%	-15%[57.1 µM]	3%	.	25%
Oc1c(CN2CCCCC2)ccc2cccnc12	.	0%	20µM*	.	.	15%
COc1cccc(C(c2sc3nc(-c4ccco4)nn3c2O)N2CCN(C)CC2)c1 (configuration not stated)	-32%[59 µM]	13%	-4%	-12%	.	39%
